Where “and” joins values, the source holds several entries; their conditions need not be identical. Identical values can stand only once. Results filed as inconclusive are left out. Some structures have more than one record in an assay (separate samples or runs), and their calls can disagree. Calls of active or inactive are those of the source. The call rests on the fitted dose curve; in most records, active means well fitted inhibition curve with a large enough effect; inconclusive means small, poorly fitted or top-dose-only effect; inactive means flat fitted curve, though single readings scatter.
Key:
CRL-7250 = normal cell line; assay: Cytotoxic Profiling of Annotated Libraries Using Quantitative High-Throughput Screening (AID 1296008); conditions: Five cell lines viability, CellTiter-Glo ATP luminescence, 48-72 h; max response: active compounds read low; further: potency means the concentration at half of the fitted maximal effect; on max response: on the % scale 0 is the no-effect control and ±100 the full control effect
In short: (§1)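 Cells exposed to compounds for 48 or 72 hr at 37 degrees Celsius. Viability read as ATP-coupled luminescence with CellTiter-Glo after 10 min at room temperature.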

HEK293 = assay: as above; conditions: Five cell lines viability, CellTiter-Glo ATP luminescence, 48-72 h; max response: active compounds read low
In short: as §1

HaCat [1] = assay: as above; conditions: Five cell lines viability, CellTiter-Glo ATP luminescence, 48-72 h; max response: active compounds read low
In short: as §1

NIH3T3 = assay: as above; conditions: Five cell lines viability, CellTiter-Glo ATP luminescence, 48-72 h; max response: active compounds read low
In short: as §1

HACAT [2] = assay: qHTS assay to identify novel small-molecules to repurpose for Merkel cell carcinoma treatment (AID 1296009); conditions: MCC and control cell lines, CellTiter-Glo viability, 72 h; at 44.8 µM (top of the series) unless noted
In short: (§2)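 Cells were incubated with compound for 72 hr at 37 degree celsius before CellTiter-Glo addition. Luminescence was normalized with no-cell wells as full cytotoxicity and DMSO as baseline.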

MCC-13 = assay: as above; conditions: MCC and control cell lines, CellTiter-Glo viability, 72 h; series mostly up to 46 µM
In short: as §2

TAB165 = assay: qHTS profiling for inhibitors of Plasmodium falciparum proliferation (AID 504749); further: potency means the concentration at half of the fitted maximal effect; conditions: P. falciparum in erythrocytes, SYBR Green DNA, 72 h; series mostly up to 28.7 µM
In short: (§3)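 Readout was DNA-dye fluorescence from lysed cultures, ex 485/em 535 nm. Parasitized red cells had grown 72 h with compound; data scaled between 0.29 uM artemisinin and DMSO wells and corrected using vehicle-only plates.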

W2 = assay: as above; conditions: P. falciparum in erythrocytes, SYBR Green DNA, 72 h; series mostly up to 28.7 µM
In short: as §3

KB-3-1 = assay: Cytotoxic Profiling of Annotated Libraries Using Quantitative High-Throughput Screening (AID 1296008); conditions: Five cell lines viability, CellTiter-Glo ATP luminescence, 48-72 h; max response: active compounds read low; further: potency means the concentration at half of the fitted maximal effect; on max response: on the % scale 0 is the no-effect control and ±100 the full control effect
In short: as §1

HEK293T = assay: qHTS assay to identify novel small-molecules to repurpose for Merkel cell carcinoma treatment (AID 1296009); conditions: MCC and control cell lines, CellTiter-Glo viability, 72 h; at 44.8 µM (top of the series) unless noted
In short: as §2
Further: nearly all actives have a fitted effect of over 60% in size.

CN1C(=O)CC[C@H]1c1cccnc1
inactive: max response (CRL-7250) -11.6% | max response (HEK293) -8.79% | outcome (HaCat [1]) | max response (NIH3T3) -5.17% | outcome (HACAT [2]) | Potency (MCC-13)

CCN(CC)CCNC(=O)c1ccc(NC(C)=O)cc1
inactive: Potency (TAB165) | Potency (W2) | outcome (CRL-7250) | max response (HEK293) 3.23% | max response (HaCat [1]) 0.497% | max response (KB-3-1) 1.57% | max response (NIH3T3) -3.76% | Potency (MCC-13)

Cc1ccc(=O)n(-c2ccccc2)c1
inactive: Potency (TAB165) | Potency (W2) | max response (CRL-7250) -4.72% | max response (HEK293) 4.05% | max response (HaCat [1]) 3.39% | max response (KB-3-1) 4.11% | max response (NIH3T3) -3.29% | Potency (MCC-13)

CCCCNc1ccc(C(=O)OCCN(C)C)cc1
inactive: Potency (TAB165) | Potency (W2) | max response (CRL-7250) 3.25% | max response (HEK293) -4% | max response (HaCat [1]) -3.56% | max response (KB-3-1) 0.24% | outcome (NIH3T3) | Potency (MCC-13)

CN1C[C@H](C(=O)N[C@]2(C)O[C@@]3(O)[C@@H]4CCCN4C(=O)[C@H](Cc4ccccc4)N3C2=O)C[C@@H]2c3cccc4[nH]cc(c34)C[C@H]21
inactive: outcome (CRL-7250) | max response (HaCat [1]) -5.88% | max response (KB-3-1) 0.239% | Potency (MCC-13)
active: Potency (W2) 1.51 µM | Potency (HEK293) 10.6 µM

Nc1ncn([C@@H]2O[C@H](CO)[C@@H](O)[C@H]2O)c(=O)n1
active: Potency (CRL-7250) 7.5 µM | Potency (HEK293) 3.35 µM
inactive: Potency (TAB165) | Potency (W2) | max response (HaCat [1]) -18.5% | max response (NIH3T3) -10.9%

Cc1ccc(S(=O)(=O)NC(=O)NN2CCCCCC2)cc1
inactive: Potency (TAB165) | Potency (W2) | outcome (CRL-7250) | max response (HEK293) -0.0062% | max response (HaCat [1]) 3.13% | max response (KB-3-1) 3.88% | max response (NIH3T3) 0.771% | Potency (MCC-13)

CCN(CC)CCNC(=O)c1cc(S(C)(=O)=O)ccc1OC
inactive: Potency (TAB165) | max response (CRL-7250) 1.79% | max response (HEK293) -8.18% | max response (HaCat [1]) -0.825% | max response (NIH3T3) -1.98% | Potency (MCC-13)

NC(=O)c1cn(Cc2c(F)cccc2F)nn1
inactive: Potency (TAB165) | Potency (W2) | outcome (CRL-7250) | max response (HEK293) 4.15% | max response (HaCat [1]) 0.796% | max response (NIH3T3) -0.364% | Potency (MCC-13)

CC1=C(C)C(=O)C(CCCCC#CCCCC#CCO)=C(C)C1=O
active: Potency (TAB165) 5.01 µM | Potency (W2) 6.01 µM | Potency (HEK293) 16.8 µM
inactive: max response (CRL-7250) -2.8% | max response (HaCat [1]) -15.6% | max response (NIH3T3) -8.8% | Potency (MCC-13)

C[n+]1cc2c3c(ccc2c2ccc4cc5c(cc4c21)OCO5)OCO3
inactive: Potency (TAB165)
active: Potency (CRL-7250) 1.84 µM | Potency (HEK293) 1.16 µM | Potency (HaCat [1]) 2.59 µM | Potency (NIH3T3) 4.61 µM

Cc1nc2sccn2c(=O)c1CCN1CCC(=C(c2ccc(F)cc2)c2ccc(F)cc2)CC1
active: Potency (TAB165) 12.6 µM
inactive: outcome (CRL-7250) | max response (HaCat [1]) -3.76% | max response (NIH3T3) -6.97% | Potency (MCC-13)

CCC(=O)c1ccc2c(c1)N(CCCN(C)C)c1ccccc1S2
active: Potency (W2) 3.01 µM
inactive: max response (CRL-7250) -1.9% | outcome (HaCat [1]) | max response (NIH3T3) -21.3% | outcome (HACAT [2]) | Potency (MCC-13)

Cc1nnc(SCC2=C(C(=O)O)N3C(=O)[C@@H](NC(=O)Cn4cnnn4)[C@H]3SC2)s1
inactive: Potency (TAB165) | Potency (W2) | outcome (HEK293) | outcome (HaCat [1]) | max response (NIH3T3) -2.45% | outcome (HACAT [2]) | outcome (HEK293T) | Potency (MCC-13)

C[C@]12CCC(=O)C=C1CC[C@@H]1[C@@H]2CC[C@@]2(C)[C@H]1CC[C@]2(O)C(=O)CO
inactive: Potency (TAB165) | Potency (W2) | max response (CRL-7250) -9.98% | max response (HaCat [1]) -3.7% | max response (NIH3T3) -17.4% | Potency (MCC-13)

O=C(CCCN1CCC(O)(c2cccc(C(F)(F)F)c2)CC1)c1ccc(F)cc1
active: Potency (TAB165) 7.94 µM | Potency (W2) 2.69 µM
inactive: max response (CRL-7250) -19.1% | max response (HaCat [1]) 0.0234% | max response (KB-3-1) -16.4% | Potency (MCC-13)

CN1CCN(C2=Nc3ccccc3Oc3ccc(Cl)cc32)CC1
inactive: Potency (TAB165) | outcome (CRL-7250) | max response (HaCat [1]) -5.97% | max response (NIH3T3) -11% | Potency (MCC-13)

OC(CCN1CCCCC1)(c1ccccc1)C1CCCCC1 (configuration not stated)
active: Potency (W2) 6.01 µM
inactive: Potency (TAB165) | outcome (CRL-7250) | outcome (HaCat [1]) | max response (NIH3T3) -0.663% | outcome (HACAT [2]) | Potency (MCC-13)

CC(N=C(NC#N)Nc1ccncc1)C(C)(C)C (configuration not stated)
inactive: Potency (TAB165) | Potency (W2) | outcome (CRL-7250) | outcome (HaCat [1]) | max response (KB-3-1) -0.411% | max response (NIH3T3) 0.852% | outcome (HACAT [2]) | Potency (MCC-13)

O=c1[nH]c(=O)n([C@H]2C[C@H](O)[C@@H](CO)O2)cc1Br
inactive: Potency (TAB165) | Potency (W2) | max response (CRL-7250) 0.0744% | max response (HaCat [1]) 2.47% | max response (KB-3-1) 2.61% | max response (NIH3T3) 1.37% | Potency (MCC-13)

CCCN1C[C@H](CSC)C[C@@H]2c3cccc4[nH]cc(c34)C[C@H]21
active: Potency (TAB165) 14.1 µM | Potency (W2) 5.36 µM | Potency (NIH3T3) 21.1 µM
inactive: max response (CRL-7250) -3.21% and -8.84% | max response (HaCat [1]) 4.81% and -5.73% | max response (KB-3-1) 9.69% | outcome (KB-3-1) | max response (NIH3T3) -7.31% | Potency (MCC-13)

C[C@]12CC[C@@H]3c4ccc(O)cc4C[C@@H](CCCCCCCCCS(=O)CCCC(F)(F)C(F)(F)F)[C@H]3[C@@H]1CC[C@@H]2O (some centres not stated)
inactive: max response (CRL-7250) -49.4% | max response (HaCat [1]) -6.63% | max response (KB-3-1) 3.54% | max response (NIH3T3) -7.29% | Potency (MCC-13)

CC(=O)[C@@]1(O)CC[C@H]2[C@@H]3CCC4=CC(=O)CC[C@]4(C)[C@H]3CC[C@@]21C
inactive: Potency (TAB165) | Potency (W2) | outcome (CRL-7250) | max response (HaCat [1]) 1.18% | max response (KB-3-1) -5.68% | max response (NIH3T3) 2.18% | Potency (MCC-13)

c1cnc(N2CCN(Cc3ccc4c(c3)OCO4)CC2)nc1
inactive: Potency (TAB165) | Potency (W2) | max response (CRL-7250) -1.35% | outcome (HaCat [1]) | max response (KB-3-1) -6.36% | max response (NIH3T3) -2.83% | outcome (HACAT [2]) | Potency (MCC-13)

— PubChem BioAssay (NCATS)
